PubChem BioAssay
Entries with a potency or affinity are not part of this list. Active and inactive are the calls of the source. No rule for the calls is given here.

Assay: toxicity toward immortalized ovarian surface epithelium – cell-based, plate reader, dry powder samples, cytotoxicity control for PAX8 inhibitor project, dose response (AID 743045);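 also: 0% = neutral control median and -100% = positive control median; more negative values mean more cell killing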
Conditions: IOSE-T80 ovarian epithelial cells; series mostly up to 35 µM; activity change, negative = cytotoxicity: at the top concentration

SMILES | activity change, negative = cytotoxicity
Cc1ccc(S(=O)(=O)N(C)C[C@@H]2Oc3cc(C#Cc4ccncc4)ccc3S(=O)(=O)N([C@@H](C)CO)C[C@H]2C)cc1 | 8.82% (inactive)
C[C@H]1CN([C@@H](C)CO)C(=O)c2cccc(NC(=O)Nc3ccc(F)cc3)c2O[C@H]1CN(C)C(=O)Nc1ccc(C(F)(F)F)cc1 | 12.7% (inactive)
COc1ccc(-c2ccc3c(c2)[C@@H]2[C@@H](CCN2C(=O)C2CCCC2)[C@H](CO)N3C)cc1 | 12.7% (inactive)
C[C@@H]1CCCCO[C@H](CN(C)Cc2ccc(Cl)c(Cl)c2)[C@H](C)CN([C@@H](C)CO)C(=O)c2cc(NC(=O)Nc3ccc(F)cc3)ccc2O1 | 18.2% (inactive)
COc1ccccc1-c1ccc2c(c1)O[C@H](CN(C)Cc1ccc3c(c1)OCO3)[C@H](C)CN([C@@H](C)CO)S2(=O)=O | 16.4% (inactive)
Cc1ccc(S(=O)(=O)N(C)C[C@@H]2Oc3c(NC(=O)c4ccc(-c5nccs5)cc4)cccc3C(=O)N([C@@H](C)CO)C[C@@H]2C)cc1 | 11.1% (inactive)
CCCN1[C@H](C(=O)N2CCOCC2)[C@@H](CO)[C@@H]2Cn3c(ccc(/C=C/c4ccccc4)c3=O)[C@@H]21 | 10.5% (inactive)
C[C@@H]1CCCCO[C@@H](CN(C)Cc2ccc(C(F)(F)F)cc2)[C@H](C)CN([C@@H](C)CO)C(=O)c2cc(NS(=O)(=O)c3ccccc3)ccc2O1 | 8.98% (inactive)
O=C(C[C@H]1C[C@@H]2c3cc(NC(=O)Nc4ccc(C(F)(F)F)cc4)ccc3O[C@@H]2[C@@H](CO)O1)NCCc1ccccc1 | 10.8% (inactive)
C[C@@H]1CN([C@@H](C)CO)C(=O)c2cc(NC(=O)c3ccccc3)ccc2O[C@@H](C)CCCCO[C@H]1CN(C)Cc1ccc(C(F)(F)F)cc1 | -8.86% (inactive)
CC(C)CC#Cc1ccc2c(c1)O[C@H](CN(C)S(=O)(=O)c1ccc(F)cc1)[C@H](C)CN([C@@H](C)CO)S2(=O)=O | 10% (inactive)
C[C@@H]1CN([C@H](C)CO)C(=O)c2cc(NS(=O)(=O)c3ccc(F)cc3)ccc2O[C@@H]1CN(C)Cc1ccc(C(F)(F)F)cc1 | 5.44% (inactive)
O=C(Nc1cccc(F)c1)N1CCCCN2[C@@H](CO)[C@@H](c3ccc(-c4ccncc4)cc3)[C@@H]2C1 | 20.4% (inactive)
C[C@@H]1CCCCO[C@H](CN(C)C(=O)c2ccccc2)[C@@H](C)CN([C@@H](C)CO)C(=O)c2cc(NC(=O)Nc3ccc(C(F)(F)F)cc3)ccc2O1 | 12% (inactive)
COc1ccc(S(=O)(=O)N2CCCCN3[C@H](C2)[C@H](c2ccc(C#CC(C)C)cc2)[C@@H]3CO)cc1 | 13% (inactive)
C[C@H](CO)N1C[C@H](C)[C@H](CN(C)Cc2ccc3c(c2)OCO3)OCCCC[C@H](C)Oc2ccc(NS(=O)(=O)c3ccc(Cl)cc3)cc2C1=O | 0.859% (inactive)
C[C@@H]1CCCCO[C@H](CN(C)C(=O)Cc2ccccc2)[C@H](C)CN([C@@H](C)CO)C(=O)c2cc(NC(=O)Nc3ccc(C(F)(F)F)cc3)ccc2O1 | 12.6% (inactive)
COc1ccc(S(=O)(=O)Nc2ccc3c(c2)C(=O)N([C@H](C)CO)C[C@@H](C)[C@H](CN(C)S(=O)(=O)c2ccc(F)cc2)OCCCC[C@H](C)O3)cc1 | 16.5% (inactive)
C[C@H](O)C#Cc1ccc2c(c1)O[C@@H](CN(C)Cc1ccc(-c3ccccc3)cc1)[C@@H](C)CN([C@@H](C)CO)S2(=O)=O | 1.03% (inactive)
C[C@@H]1CN([C@H](C)CO)C(=O)c2cc(NC(=O)Nc3ccc(C(F)(F)F)cc3)ccc2O[C@@H](C)CCCCO[C@H]1CN(C)C(=O)Nc1ccc(F)cc1 | 2.58% (inactive)
C[C@H]1CN([C@@H](C)CO)C(=O)c2ccccc2-c2ccccc2CO[C@H]1CN(C)S(=O)(=O)c1ccc(C(F)(F)F)cc1 | 6.13% (inactive)
C[C@@H]1CN([C@@H](C)CO)C(=O)Cc2cc(NC(=O)Nc3ccc(F)cc3)ccc2O[C@H]1CN(C)Cc1ccc(Cl)c(Cl)c1 | 5.33% (inactive)
C[C@@H]1CN([C@@H](C)CO)S(=O)(=O)c2ccc(C#C[C@@H](C)O)cc2O[C@@H]1CN(C)Cc1ccc(-c2ccccc2)cc1 | 2.72% (inactive)
Cc1ccc(S(=O)(=O)N(C)C[C@H]2Oc3ccc(NC(=O)Nc4ccc(C(F)(F)F)cc4)cc3CC(=O)N([C@H](C)CO)C[C@@H]2C)cc1 | 1.28% (inactive)
C[C@@H]1CN([C@H](C)CO)C(=O)c2cc(NC(=O)Nc3ccc(F)cc3)ccc2O[C@@H](C)CCCCO[C@H]1CN(C)C(=O)Nc1ccc(F)cc1 | 11.8% (inactive)
C[C@@H]1CCCCO[C@@H](CN(C)C(=O)Nc2ccc(C(F)(F)F)cc2)[C@H](C)CN([C@H](C)CO)C(=O)c2cc(NS(=O)(=O)c3ccccc3)ccc2O1 | 14.2% (inactive)
